TDP1 cell CPT – qHTS for Inhibitors of human tyrosyl-DNA phosphodiesterase 1 (TDP1): qHTS in cells in presence of CPT | AID 686979, 2013 | Potency, µM (series often up to 46.2 µM), without a hit: top-dose activity change, negative = growth inhibition, most hits filed as inhibitors | chicken DT40 Tdp1-/-;hTDP1 cells + 20 nM CPT, ATP luminescence, 48 h | 12% of 420,000 active; also: % is scaled to controls: 0 for no effect and ±100 for the full control effect; nearly all actives have a fitted effect of over 55% in size
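Chicken DT40 Tdp1-/- cells stably complemented with human TDP1 were seeded at 400 cells/well in medium containing 20 nM camptothecin, exposed to pin-transferred compounds, and grown at 37 °C for at least 48 hr. Viability was read as ATP luminescence.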
DT40 TDP1 no CPT – qHTS for Inhibitors of human tyrosyl-DNA phosphodiesterase 1 (TDP1): qHTS in cells in absence of CPT; DT40 Tdp1-/- hTDP1 cells, no CPT, ATP luminescence, 48 h; Potency, µM (highest dose often 46.2 µM), without a hit: at the highest dose activity change, negative = growth inhibition, actives largely listed as inhibitors; 15% of 420,000 active; also: % is scaled to controls: 0 for no effect and ±100 for the full control effect; nearly all actives have a fitted effect of over 55% in size
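Luminescent ATP content (CellTiter-Glo) served as the growth readout. Knockout chicken DT40 cells expressing human TDP1 were exposed to compounds without camptothecin for a minimum 48 hr at 37 °C.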
HT1080 IDH1KD tx – qHTS for induction of synthetic lethality in tumor cells producing 2HG: qHTS for the HT-1080-IDH1KD cell line. HT-1080 IDH1 knockdown viability, ATP luminescence, 48 h. Potency, µM (series often up to 46.1 µM), inactives show at the highest dose activity, negative = toxicity, hits mostly cytotoxic. 2% of 360,000 active. AID 686971, 2013;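 also: 0% = DMSO wells and -100% = cell-free medium wells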
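Using the IDH1-knockdown HT-1080 line run in the same batch and compound series as the NT line, viability after 48 h at 37 °C was determined by CellTiter-Glo luminescence and expressed as % activity.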
HepG2 viability – qHTS for Inhibitors of TGF-b: Cytotox Counterscreen; Potency, µM (series often up to 46.1 µM), without a hit: at the top dose activity change, negative = cytotoxicity, usual class: cytotoxic; 0.76% of 410,000 active; AID 588856, 2011; HepG2 CAGA-GFP viability, ATP luminescence, 18 h
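CellTiter-Glo luminescence gave cytotoxicity after 18 hours at 37 degrees C. The cells were HepG2 CAGA-GFP in 1% FBS DMEM, stimulated with 500 pg/mL TGF-beta after compound addition. %Activity was normalised to no-cell wells (complete cell-killing) and DMSO (no toxicity), and curves were fitted and classified.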
TGFb SMAD3 inh – qHTS for Inhibitors of TGF-b | HepG2 CAGA-GFP TGF-b/SMAD3 reporter, GFP fluorescence, 18 h; TGF-beta stimulated, 500 pg/mL final | Potency, µM (top dose mostly 46.1 µM), inactives show at the highest dose activity, negative = inhibition, hits mostly inhibitors | 1.2% of 410,000 active; also: % is scaled to controls: 0 for no effect and ±100 for the full control effect; nearly all actives have a fitted effect of over 65% in size
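Inhibition was scored as loss of TGF-beta-induced (500 pg/mL final, 18 hours, 37 degrees C) GFP in HEPG2 cells carrying a CAGA-GFP reporter, in DMEM with 1% FBS. Well GFP was summed per cell; Activity was normalised to unstimulated and stimulated DMSO wells, then concentration-response fitting.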
HT1080NT lethal – qHTS for induction of synthetic lethality in tumor cells producing 2HG: qHTS for the HT-1080-NT fibrosarcoma cell line; HT-1080-NT fibrosarcoma viability, CellTiter-Glo ATP luminescence, 48 h; Potency, µM (titrated, usually from 46.1 µM), for the others: at the highest dose activity, negative = less viability, most hits filed as cytotoxic; AID 686970, 2013; 1.6% of 360,000 active;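 also: NT is the 2HG producing partner of a matched IDH1 knockdown line; 0% = DMSO-treated cells and -100% = media-only wells without cells; nearly all actives have a fitted effect of over 55% in size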
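A 48-hour cytotoxicity screen used HT-1080-NT cells plated 2 hours before compound delivery. ATP-based CellTiter-Glo luminescence measured viability, normalized to DMSO and no-cell controls.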
* = called active by the depositor; u = inconclusive; x = no result given. Sampled rows, rich in hits. Any-hit rate of the full collection: about 17%. Calls follow the shape of the dose curve; as a rule, active = well fitted curve in the direction sought with a large enough effect; inconclusive = small, poorly fitted or top-dose-only effect, or another doubt; inactive = no such curve, though single readings can be large; an effect the other way counts as inactive or inconclusive. Potency is read from the fitted curve at half-maximal effect.

SMILES	TDP1 cell CPT	DT40 TDP1 no CPT	HT1080 IDH1KD tx	HepG2 viability	TGFb SMAD3 inh	HT1080NT lethal
COCCNc1ncnc2c1[nH]c1ccccc12	u	11.6µM*	-4.5%	-48.4%	7.5%	-11.0%
CCOc1ccc(S(=O)(=O)NC2CCCCC2C)cc1 (stereo not drawn)	u	u	2.8%	1.3%	0.4%	-0.3%
Cc1ccc(Nc2nc(N)nc(-c3oc4ccccc4c3C)n2)cc1	0.206µM*	0.058µM*	0.0103µM*	3.1%	u	0.0065µM*
COc1ccc(CCNCC(O)COc2cccc(Br)c2)cc1OC (stereo not drawn)	u	u	-19.2%	-14.4%	-17.7%	-15.9%
Cc1cccc(CSc2nc(=O)c3c(n2C)NC(=O)CC3c2cc(F)cc(F)c2)c1 (stereo not drawn)	9.2µM*	6.51µM*	x	1.6%	13.2%	x
COc1ccc(CCN2C(=S)N(c3ccc(Cl)cc3)C(=O)C2CC(N)=O)cc1OC (stereo not drawn)	14.6µM*	16.4µM*	u	9.0%	u	-26.7%
CCN(CC)C(=O)c1sc2c(c1C)c(=O)n(-c1ccc(C)c(C)c1)c(=O)n2Cc1cc(=O)n2ccccc2n1	-15.6%	-12.7%	x	-1.4%	-11.3%	x
Cc1ccc(OCc2nc(C#N)c(N3CCN(Cc4ccccc4)CC3)o2)cc1	18.4µM*	u	-26.8%	-61.0%	-6.8%	2.2%
CC(=O)O[C@@]12CO[C@@H]1C[C@H](O)[C@@]1(C)C(=O)[C@H](O)C3=C(C)[C@@H](OC(=O)[C@H](O)[C@@H](NC(=O)OC(C)(C)C)c4ccccc4)C[C@@](O)([C@@H](OC(=O)c4ccccc4)[C@H]21)C3(C)C	0.0011µM*	0.0012µM*	x	x	x	x
Cc1ccccc1NC(=O)/C=C/c1cccs1	u	u	-19.9%	3.1%	-19.6%	-18.5%
CC(=O)Oc1ccc(C2(C)CC(C)(C)NC(=S)N2C)c(OC(C)=O)c1 (stereo not drawn)	-9.4%	3.4%	-11.0%	-45.4%	5.1%	2.1%
CCCCN(C(=O)CSc1nn(-c2ccc(F)cc2)c(=S)s1)c1c(N)n(CCCC)c(=O)[nH]c1=O	u	29.1µM*	-4.8%	-0.2%	-11.0%	-2.6%
Cc1csc(N=Cc2ccc([N+](=O)[O-])o2)n1	14.6µM*	10.3µM*	-4.2%	3.6%	5.8%	-11.0%
O=C(COc1coc(CN2CCCc3ccccc32)cc1=O)Nc1ccccc1	u	5.8µM*	6.1%	-21.9%	-21.1%	-0.9%
COc1ccc(CN(C)C(=O)Cn2cnc3c(SC)nc(N)nc32)cc1OC	14.6µM*	20.6µM*	-7.3%	3.4%	2.3%	-1.6%
CC1CC(C)CN(C(=O)COC(=O)c2ccc([N+](=O)[O-])o2)C1 (stereo not drawn)	u	u	0.2%	-17.7%	-19.5%	2.4%
COc1cccc(-c2nnc(-c3ccc4ccccc4c3)o2)c1	u	-26.6%	10.8%	0.0%	-5.2%	5.7%
CCCCn1cnc2c(oc3nc4c(cc32)CCCC4)c1=O	-18.9%	-29.8%	1.4%	1.3%	-7.4%	-3.7%
CCc1nc2c(OCc3ccc(F)c(F)c3)cccn2c1N(C)C(=O)CC(C)C	u	u	1.3%	-28.5%	-9.2%	10.5%
COc1cc(CN(C(=O)COc2ccc(Cl)c(C)c2)c2ccccn2)cc(OC)c1OC	11.6µM*	10.3µM*	x	-38.2%	-43.3%	x
COc1ccc2[nH]c3c(c2c1)CCN1C(=O)C(CC(=O)NCc2ccco2)C[C@H](C(=O)N2CCCCC2)[C@@]31C (stereo partly drawn)	-28.1%	u	1.2%	-0.2%	-28.6%	2.5%
CC(=O)Nc1ccc(S(=O)(=O)NCCc2csc3nc(-c4ccc(Cl)cc4)nn23)cc1	20.6µM*	16.4µM*	x	-22.4%	0.0%	x
Cc1cc(C)c(C)c(OCCNCc2ccccc2)c1	u	u	14.6µM*	-32.7%	-26.0%	u
COc1ccc(Cl)cc1-c1cc(C(=O)Nc2ccc(C(C)(C)C)cc2)[nH]n1	20.6µM*	14.6µM*	u	-23.9%	19.9%	-23.5%
COc1ccc(NC(=O)Cn2cnc3c(nc4n3CCCCC4)c2=O)c(OC)c1	-2.1%	-0.9%	x	1.9%	2.7%	x
SMILES	TDP1 cell CPT	DT40 TDP1 no CPT	HT1080 IDH1KD tx	HepG2 viability	TGFb SMAD3 inh	HT1080NT lethal
Cc1cc(CN2CCCCC2C(=O)Nc2ccc(Oc3cccnc3)cc2)oc1C (stereo not drawn)	u	u	-2.8%	-3.9%	-15.0%	-0.7%
Cc1cc(Cl)c2oc(C(=O)N3CCN(C(=O)c4ccco4)CC3)c(C)c2c1	16.4µM*	u	-7.7%	-6.2%	19.3%	-17.2%
Cc1ccc(NS(=O)(=O)c2cc(OCC(N)=O)c(C)cc2Cl)cc1	-24.9%	u	0.4%	22.4%	-11.6%	-2.6%
Cc1ccc(S(=O)(=O)N2C[C@@H]3[C@H]4CC[C@H](C4)[C@@H]3[C@@H](C)[C@@H]2c2ccn([Si](C(C)C)(C(C)C)C(C)C)c2)cc1	u	23.1µM*	9.4%	-14.8%	-3.8%	6.8%
COc1ccc(CN2CCN(C(=O)CCC(=O)Nc3nnc(CC(C)C)s3)CC2)cc1F	3.26µM*	4.61µM*	0.0%	-0.9%	-1.3%	-4.9%
COc1ccc(C(=O)/C=C/c2ccccc2)c(OC)c1	-104.4%	11.6µM*	u	-56.6%	u	-25.2%
O=C(N/N=C/c1ccc(-c2cccc(C(F)(F)F)c2)o1)c1ccccc1O	10.3µM*	8.2µM*	-3.4%	-15.7%	-16.7%	-1.5%
CCCCC[C@H](C)N1C[C@H](COCc2ccccc2)Oc2cc(N3CC[C@H](N(C)C)C3)ccc2S1(=O)=O	u	16.4µM*	20.6µM*	x	x	u
C=CCN(C)CC/C=C1\c2ccccc2CSc2ccccc21	u	u	-26.2%	-40.6%	-16.0%	u
COc1ccc(CS(=O)(=O)CC(C)(O)c2ccccc2Cl)cc1 (stereo not drawn)	-16.4%	u	1.7%	-8.0%	-8.3%	1.2%
CCc1c(C(C)=O)oc2ccc3c(C)cc(=O)oc3c12	-5.0%	u	-0.2%	0.5%	-11.4%	-4.6%
O=C(CN1CCCc2ccccc21)N/N=C/c1ccccc1	u	16.4µM*	-2.7%	-3.9%	-11.0%	-2.5%
O=C(NC1CCCCC1)C(c1cccnc1)N(CCc1ccccc1)C(=O)Cc1cccs1 (stereo not drawn)	u	10.3µM*	1.2%	2.3%	9.8%	-0.4%
